Data: PubChem BioAssay (NCATS)
Inconclusive results are not listed. Unmarked numbers belong to inactive results. The call rests on the fitted dose curve; in most records, active means well fitted curve in the direction sought with a large enough effect; inconclusive means small, poorly fitted or top-dose-only effect, or another doubt; inactive means no such curve, though single readings can be large; an effect the other way counts as inactive or inconclusive.

Assay: Redox Reaction Profiling qHTS: Assay Interference Panel against the NCATS CANVASS Library (AID 1347401);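 further: 100% = activation by 2 µM chloranil control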
Conditions: resazurin-DTT redox cycling, fluorescence, 15 min; series mostly up to 57.1 µM; activation (redox signal): at the top concentration
In short: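 Resazurin (5 uM) conversion to resorufin measured with 200 uM DTT in 50 mM HEPES pH 7.3, 50 mM NaCl. Compounds tested in 11-point qHTS series. Fluorescence (ex 525/em 598 nm) read before and after 15 min dark incubation.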

Compound	activation (redox signal)
C/C(=C\CC/C(C)=C/CC[C@]1(C)CCc2cc(O)cc(C)c2O1)CC/C=C(\C)C(=O)O	-25%
CC(=O)O[C@H]1C[C@@]2(C)[C@@H](CC[C@H]3[C@@]4(C)C=CC(=O)[C@@H](C)[C@@H]4[C@H](OC(C)=O)C(=O)[C@@]32C)/C1=C(\CCC=C(C)C)C(=O)O	-26.7%
O=C(/C=C/C=C/c1ccc2c(c1)OCO2)N1CCCCC1	-14.1% [at 113 µM]
CC(C)c1ccc2c(c1)CCC1[C@](C)(C(=O)O)CCC[C@]21C (stereo partly drawn)	-14.5%

Assay: qHTS to identify inhibitors of the type 1 interferon - major histocompatibility complex class I in skeletal muscle: primary screen against the NCATS Mechanism Interrogation Plate v5.0 (MIPE) Libary (AID 1347411);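 further: plate controls were vehicle for no effect and reference inhibitor for full effect; nearly all actives have a fitted effect of over 65% in size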
Conditions: iHSKM cells + IFN-b, HiBiT-tagged MHC-I luminescence, 24 h; series mostly up to 45.8 µM; activity change, negative = inhibition: at the top concentration
In short: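 Immortalized human myoblasts (C25cl48) with HiBit knocked into endogenous HLA-B*08:01 were stimulated with 4 ng/ml IFN-beta and given compounds in 11-point 1:3 titration from 46 uM. After 24 h at 37 C, lytic HiBiT luminescence was read.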

Compound	activity change, negative = inhibition
N#CN1CCC[C@@H](n2nc(-c3ccc(Oc4ccc(F)cc4F)cc3)c(C(N)=O)c2N)C1	-15.9%
COc1ccc2[nH]c(S(=O)Cc3ncc(C)c(OC)c3C)nc2c1 (stereo not drawn)	-24.3%
CCCCOc1nc(N)c2c(n1)N(Cc1cccc(CN3CCCC3)c1)CC(=O)N2	-10.8%
Nc1ncnc2c1C(=O)N(c1ccc(C3CCC(CC(=O)O)CC3)cc1)CCO2 (stereo not drawn)	1.2%
Cc1ncc(Cl)cc1NCc1ccc(C(=O)NC(CC2CCCC2)C(=O)NC2CC2)s1 (stereo not drawn)	-29.4%
Cn1cc(-c2c[nH]c3ncnc(N4CCOCC4)c23)cn1	-28.1%
O=C(/C=C/C=C/c1ccc2c(c1)OCO2)N1CCCCC1	-16.3%
C[C@@H]1O[C@@H](O[C@@H]2\C=C/C=C\C=C/C=C\C[C@H](C)OC(=O)/C=C\[C@H]3O[C@@H]3C[C@H](O)C[C@]3(O)C[C@@H](O)[C@@H](C(=O)O)[C@H](C2)O3)[C@H](O)[C@H](N)[C@@H]1O	-2.75%
Cc1ccccc1-n1nc(-c2c(-c3ccc(F)cc3)nn3c2NC[C@@H](CO)C3)ccc1=O	-17.8%
Cc1nc(-c2cccnc2)sc1C(=O)Nc1ccccc1-c1cn2c(CN3CCOCC3)csc2n1	-12.1%
O=C(COCC(=O)N1CCN(C(c2ccccc2)c2ccccc2)CC1)Nc1ccc(Cl)cc1C(=O)O	-28.2%
CCC(CC)CC1(C(=O)Nc2ccccc2SC(=O)C(C)C)CCCCC1	-10.2%
Cc1c(F)cc(C(=O)NC2CC2)cc1-c1ccc(C(=O)NCC(C)(C)C)cn1	-3.15%
CC(C)N(CCCNC(=O)Nc1ccc(C(C)(C)C)cc1)C[C@H]1O[C@@H](n2ccc3c(N)ncnc32)[C@H](O)[C@@H]1O	8.74%
N#Cc1cccc(-c2c[nH]c3ncnc(N4CCOCC4)c23)c1	-20.1%
CNc1nc(C)nc(N[C@H]2CCC[C@@H](C(=O)NCc3ccc(C#N)cc3C(F)(F)F)C2)n1	-5.93%
Cc1cccc(-c2nn3c(c2-c2ccnc4ccc(C(N)=O)cc24)CCC3)n1	-16.3%
O=C(O)CC1CCC(c2ccc(-c3ccc(Nc4ccc(C(F)(F)F)nc4)cn3)cc2)CC1 (stereo not drawn)	4.87%
N#Cc1ccc(C2CCCc3cncn32)cc1 (stereo not drawn)	5.29% [at 15.5 µM]
CC(C)[C@](O)(c1ccc2cc(OC(F)F)c(OC(F)F)cc2c1)c1cn[nH]n1	-21.1%
C=C1C[C@@]2(O)O[C@@]3(C[C@H]2C(C)C)[C@@H](C)CC[C@@H]13	-3.9%
COCCCc1sc(-c2ccccc2)nc1C(=O)Nc1ccccc1-c1nc2cc(CN3CCCC3)cnc2s1	-7.91% [at 15.5 µM]
COc1cccc2c1c(O)c(C(=O)N(C)c1ccc(C(F)(F)F)cc1)c(=O)n2C	-20%
CCc1cccc2c3c([nH]c12)[C@@](CC)(CC(=O)O)OCC3	-12.7%
